Screening results from PubChem.
HP1b chromo inh = blocks HP1-beta chromodomain binding to methylated histone tails; AlphaScreen HP1-beta / biotin-H3K9me3 peptide binding; Potency, µM (top dose mostly 114 µM), for the others: at the highest dose activity change, negative = inhibition, actives largely listed as inhibitors; 0.56% of 390,000 active; AID 540317; also: nearly all actives have a fitted effect of over 70% in size
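HP1-beta protein (50 nM final) preincubated 30 min at room temperature with biotinylated H3(1-18)K9me3 peptide (50 nM) in PBS pH 7.4, 0.01% Tween-20, then compound added for 30 min. AlphaScreen streptavidin donor/nickel chelate acceptor beads (10 ug/mL final), 30 min dark, luminescence read.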
BAZ2B block = BAZ2B (human) inhibition. Q9UIF8. AlphaScreen BAZ2B-H3K14Ac peptide displacement. Potency, µM (series often up to 114 µM), without a hit: at the top dose activity change, negative = inhibition, usual class: inhibitors. 4.4% of 360,000 active; also: % is scaled to controls: 0 for no effect and ±100 for the full control effect; nearly all actives have a fitted effect of over 60% in size
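Inhibition is scored as reduced AlphaScreen emission. The BAZ2B/b-H3(5-23)K14Ac complex (50 nM each) in PBS pH 7.4, 0.01% Tween-20 meets compound (up to 110 uM) for 30 min at RT before bead addition.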
G9a inh = inhibitors of human histone lysine methyltransferase G9a; Q96KQ7; Potency, µM (titrated, usually from 102 µM), for inactives: at the top dose activity, negative = inhibition, most hits filed as inhibitors; G9a H3K9 monomethylation, AlphaScreen, 2 h; 8.8% of 350,000 active; AID 504332; also: % is scaled to controls: 0 for no effect and ±100 for the full control effect; nearly all actives have a fitted effect of over 75% in size
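Chemiluminescent proximity detection of H3K9 monomethylation, read after 10 min bead incubation in the dark. Reaction: 20 nM G9a, 500 nM biotin-H3K9 peptide, 20 uM SAM cofactor, 2 h, room temperature, following 15 min enzyme-compound preincubation.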
PLK1 PBD inh = blocks phosphopeptide binding to human PLK1 polo-box domain | Plk1 PBD binding of FITC phosphopeptide, fluorescence polarization | P53350 | Potency, µM, inactives show max response, negative = inhibition, usual class: inhibitors | 2.8% of 360,000 active | AID 720504; also: series mostly up to about 57 µM; % is scaled to controls: 0 for no effect and ±100 for the full control effect; nearly all actives have a fitted effect of over 65% in size
JMJD2A Tudor = inhibitors of human JMJD2A Tudor domain. AID 504339. O75164. Potency, µM (titrated, usually from 114 µM), for the others: at the top dose activity change, negative = inhibition, usual class: inhibitors. AlphaScreen JMJD2A-Tudor / H3K4me3 peptide binding. 4.4% of 390,000 active; also: % is scaled to controls: 0 for no effect and ±100 for the full control effect; nearly all actives have a fitted effect of over 50% in size
Target sequence (O75164 whole entry, looked up, the tested form may be a part): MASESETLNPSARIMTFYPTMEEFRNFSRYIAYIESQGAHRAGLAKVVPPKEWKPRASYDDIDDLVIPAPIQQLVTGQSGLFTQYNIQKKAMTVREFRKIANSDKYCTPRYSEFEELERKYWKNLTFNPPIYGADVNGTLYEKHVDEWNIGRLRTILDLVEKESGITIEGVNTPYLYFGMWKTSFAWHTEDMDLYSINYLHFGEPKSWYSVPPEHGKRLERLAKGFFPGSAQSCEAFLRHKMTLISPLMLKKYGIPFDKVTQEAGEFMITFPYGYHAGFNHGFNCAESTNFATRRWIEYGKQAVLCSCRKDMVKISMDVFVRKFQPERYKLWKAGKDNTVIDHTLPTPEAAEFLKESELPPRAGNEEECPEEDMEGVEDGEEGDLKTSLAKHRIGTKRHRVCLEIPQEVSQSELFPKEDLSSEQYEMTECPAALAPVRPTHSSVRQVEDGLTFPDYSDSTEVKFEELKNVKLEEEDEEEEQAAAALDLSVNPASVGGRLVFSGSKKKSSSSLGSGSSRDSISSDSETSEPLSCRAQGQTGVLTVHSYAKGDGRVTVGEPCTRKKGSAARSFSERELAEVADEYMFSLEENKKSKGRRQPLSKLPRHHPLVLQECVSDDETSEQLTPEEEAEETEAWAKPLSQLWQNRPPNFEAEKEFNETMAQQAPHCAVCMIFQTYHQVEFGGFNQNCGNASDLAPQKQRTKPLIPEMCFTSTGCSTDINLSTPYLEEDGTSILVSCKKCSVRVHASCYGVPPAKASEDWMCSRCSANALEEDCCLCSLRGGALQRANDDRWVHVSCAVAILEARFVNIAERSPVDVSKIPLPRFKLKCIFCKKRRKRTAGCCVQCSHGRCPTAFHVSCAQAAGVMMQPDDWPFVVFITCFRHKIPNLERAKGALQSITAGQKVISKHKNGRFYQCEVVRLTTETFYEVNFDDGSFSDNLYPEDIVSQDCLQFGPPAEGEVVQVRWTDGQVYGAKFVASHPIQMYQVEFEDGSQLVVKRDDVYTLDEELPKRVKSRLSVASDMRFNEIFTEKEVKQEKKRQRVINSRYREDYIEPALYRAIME
VDR inhibitor = blocks the human vitamin D receptor | Potency, µM, for inactives: max response, negative = inhibition, actives largely listed as inhibitors | VDR-SRC2-3 peptide fluorescence polarization, 2 h | 0.93% of 400,000 active | AID 504847 | P11473; also: % is scaled to controls: 0 for no effect and ±100 for the full control effect
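Two reagent solutions held at 4 deg C in the dark were dispensed, compounds pinned at 23 nl, and the mixture incubated 2 h at room temperature. Read-out: fluorescence polarization of VDR–SRC2-3 peptide binding.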
Starred values were filed as active, the others as inactive; ? = inconclusive; nt = no result given; ! = a repeat was not active; [ ] = dose if it differs, or a comment. In the library only some 11% were active in any assay of this set; here they are far more common. Calls follow the shape of the dose curve; as a rule, active = well fitted curve in the direction sought with a large enough effect; inconclusive = small, poorly fitted or top-dose-only effect, or another doubt; inactive = no such curve, though single readings can be large; an effect the other way counts as inactive or inconclusive. Potency is read from the fitted curve at half-maximal effect.

SMILES	HP1b chromo inh	BAZ2B block	G9a inh	PLK1 PBD inh	JMJD2A Tudor	VDR inhibitor
Nc1nonc1C(=O)N/N=C/c1cc2c(cc1Br)OCO2	28%	37%	209%	-11%	?	-5%
CC1CCN(S(=O)(=O)c2ccc3nc(Nc4cccc(F)c4)ccc3c2)CC1	85%	26%	25%[59 µM]	nt	31%	-5%
CCN1CCCC1CNCC(O)COc1ccc(C(C)(C)C)cc1C (stereo unspecified)	7%	?	?	?	1.6µM*	-3%
O=C(Nc1ccc([N+](=O)[O-])cc1Cl)c1cc(Cl)cc(Cl)c1O	-28%	nt	nt	nt	45µM*	-12%
CCOc1cccc(C(=O)NC(=S)Nc2ccc(N3CCCC3)cc2)c1	14µM*	8.9µM*	?	-14%	?	7%
COc1ccc(/C=C/C(=O)NC(=S)Nc2cc([N+](=O)[O-])ccc2O)cc1OC	?	?	28µM*	-10%	89µM*	?
CCOc1ccc(N2C(=O)CC(NC3CCN(C(=O)c4ccc(F)cc4)CC3)C2=O)cc1 (stereo unspecified)	54%	-4%	13µM*	-6%	-17%	9%
Clc1cc2c(nn1)Nc1ccccc1S2	25%	0%	5%	-15%	-9%	-6%
C#CCSc1nc2sc3c(c2c(=O)n1C)CCC3	?	50µM*	45µM*	-13%	79µM*	-3%
Cc1ccc(-n2nc(C(=O)NCc3ccc(F)cc3Cl)c3c4ccccc4n(C)c3c2=O)cc1	-9%	nt	1%[59 µM]	nt	-18%	5%
O=C(CCCn1nnc2ccccc2c1=O)N[C@H](C(=O)O)c1ccccc1	71%	-3%	3%	-5%	-6%	-2%
S=c1nn[nH]n1C12CC3CC(CC(C3)C1)C2	-5%	?	1.4µM*	?	50µM*	1%
COc1cc(/C=C/C(=O)C2C(=O)C=C(C)OC2=O)cc(OC)c1O (stereo unspecified)	-2%	56µM*	50µM*	35%	-31%	-15%
COc1ccccc1/C=C/C=N/n1c(-c2ccncc2)n[nH]c1=S	-16%	?	1.3µM*	-8%	10µM*	-26%
O=C(CSc1nc2c(oc3ccccc32)c(=O)[nH]1)Nc1cccc(Cl)c1	18%	-7%	3%[59 µM]	nt	-12%	-8%
Cn1cnc2c(ncn2[C@@H]2O[C@H](CO)[C@@H](O)[C@H]2O)c1=N	nt	nt	35%[59 µM]	nt	nt	-1%
Fc1ccc(C(Nc2ccccn2)c2c[nH]c3ccccc23)cc1 (stereo unspecified)	-11%	-20%	40µM*	8.4µM*	?	-16%
CC(CCc1ccccc1)NC(=O)CN1CCc2ccccc2C1 (stereo unspecified)	6%	-18%	3%	27µM*	?	-16%
COc1ccc(CCN2C(=O)CC(NNC(=O)c3ccccc3Br)C2=O)cc1OC (stereo unspecified)	27%	9%	-13%[59 µM]	0%	-13%	-1%
CN1CCOc2cc(S(=O)(=O)N3CCN(c4nc(-c5cccs5)nc5ccccc45)CC3)ccc21	-8%	nt	nt	nt	-23%	15%
O=C(O)c1cc(O)ccc1O	88%	nt	nt	-5%	-14%	3%
O=C(Nc1ccc2c(c1)OCO2)c1ccccc1SCC(=O)N1CCCC1	26%	13%	-12%[12.7 µM]	0%	-5%	1%
Fc1ccc2cnc(-c3cccnc3)cc2c1	29%	nt	nt	3%	-5%	-5%
COc1ccc(C2=NN(CC(=O)Nc3cc(C)ccc3C)C(=O)CC2)cc1	20%	2%	nt	6%	-6%	20%
O=[N+]([O-])c1cccc(OCCN2CCC(Cc3ccccc3)CC2)c1	?	56µM*	11µM*	-14%	14µM*	16%
SMILES	HP1b chromo inh	BAZ2B block	G9a inh	PLK1 PBD inh	JMJD2A Tudor	VDR inhibitor
CCc1ccccc1Nc1ccc(C(=O)O)cc1N	0%	?	-40%[12.7 µM]	-10%	-32%	-9%
C#CCOCCOCCOCCNc1nc(N2CCN(C(=O)C([C@@H](C)CC)n3cc(C(N)CC(C)C)nn3)CC2)nc(N2CCN(C(=O)[C@H](CCC(=O)O)n3cc(C(N)CC(C)C)nn3)CC2)n1 (stereo partly specified)	20%	79µM*	-39%[12.7 µM]	-11%	79µM*	-10%
O=C(CCCCC(=O)N1CCN(c2ccccc2)CC1)N1CCN(c2ccccc2)CC1	nt	-3%	17%	nt	nt	nt
COc1ccc(CNC(=O)[C@H](Cc2ccccc2)NC(=O)C2CCNCC2)cc1	36%	-4%	50µM*	-12%	-6%	-4%
O=C(CCCOc1ccc(Cl)cc1Cl)N/N=C/c1ccc(Cl)cc1	?	-26%	28%[59 µM]	15µM*	?	?
C#CCOCCOCCOCCNc1nc(N2CCOCC2)nc(N2CCN(C(=O)[C@H](CCCCN)n3cc(CCCC)nn3)CC2)n1	21%	nt	nt	-11%	-20%	-16%
COC(=O)c1ccc(CSc2nc3ccc(S(=O)(=O)N4CCOCC4)cc3[nH]2)cc1	11%	-28%	14µM*	-6%	-32%	3%
Cc1ccc(-c2csc(N3CCC[C@@H]3C(=O)NCCn3c(-c4ccncc4)nc4ccccc43)n2)cc1	-19%	45µM*	45µM*	-20%	?	-14%
Cc1ccc(NC(=S)NNC(=S)Nc2ccc(C)cc2C)cc1	?	-19%	-28%	11µM*	?	45µM*
Nc1cc(Cl)ccc1N1CCCCC1	11%	-14%	1%	-2%	-9%	10%
Oc1ccc(NCc2cccs2)cc1	?	?	40µM*	-24%	-33%	-17%
O=C1C(SCCO)=C(SCCO)C(=O)c2ccccc21	?	?	1.3µM*!	2.1µM*	8.9µM*	5.6µM*
Cc1ccccc1OCC(=O)Nc1cccc(Cl)c1C	60%	?	nt	0%	-3%	-9%
Cc1ccc(NC(=O)c2ccc3c(O)c(S(=O)(=O)c4ccccc4)c(=O)[nH]c3c2)cc1Cl	15%	?	-48%[59 µM]	nt	-17%	10%
O=C(CCCSc1nc2ccccc2[nH]1)NCc1ccccc1Cl	?	-2%	35µM*	-5%	-17%	7%
O=Cc1cccn1-c1cccc([N+](=O)[O-])c1	?	0%	nt	?	-23%	-13%
O=C(COc1ccc(F)cc1Cl)Nc1ccc(S(=O)(=O)Nc2nccs2)cc1	5%	-2%	32µM*	-14%	-24%	-8%
